# Assay results published in PubChem BioAssay (EPA / NIEHS).
# Records with an inconclusive call do not appear. Active and inactive are the calls of the source. The calls were made as follows, unless noted: active = hit-call score of the fitted dose curve at least 0.9, where 1 is the maximum; inactive = score below 0.9.
# Columns and labels:
# [1] = molecular target: Bile acid receptor (Homo sapiens) (UniProt Q96RI1); assay: ATG_FXR_TRANS: Attagene TRANS-FACTORIAL HepG2 Assay for Farnesoid X Receptor (FXR) (AID 2282979; active = hit-call score of the fitted dose curve at least 0.9, where 1 is the maximum;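 also: hits raise reporter mRNA above DMSO so AC50 marks FXR activation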); details: HepG2 Attagene TRANS FXR-GAL4 reporter transcription
# Bile acid receptor (Homo sapiens), sequence (Q96RI1 whole entry, looked up, the tested form may be a part): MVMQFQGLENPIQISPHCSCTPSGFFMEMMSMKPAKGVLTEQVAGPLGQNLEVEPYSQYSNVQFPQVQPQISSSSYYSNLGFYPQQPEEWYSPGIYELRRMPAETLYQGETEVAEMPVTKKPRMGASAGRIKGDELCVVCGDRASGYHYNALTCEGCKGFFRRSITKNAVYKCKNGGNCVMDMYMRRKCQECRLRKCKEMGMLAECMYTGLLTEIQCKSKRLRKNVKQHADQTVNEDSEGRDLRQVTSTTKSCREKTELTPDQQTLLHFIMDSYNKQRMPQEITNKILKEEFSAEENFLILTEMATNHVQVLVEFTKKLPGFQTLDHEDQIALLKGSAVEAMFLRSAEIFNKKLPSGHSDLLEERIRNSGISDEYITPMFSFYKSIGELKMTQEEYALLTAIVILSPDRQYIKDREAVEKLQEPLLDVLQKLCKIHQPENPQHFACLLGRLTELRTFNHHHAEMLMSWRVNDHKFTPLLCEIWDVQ
# How it was run: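 HepG2 cells transiently transfected with reporter constructs in which a chimeric FXR-GAL4 protein drives a GAL4-UAS reporter; 24 h compound exposure. Reporter mRNA measured by RT-PCR, FAM labelling, HpaI digestion and capillary electrophoresis; gain-of-signal versus DMSO.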
# [2] = molecular target: Oxysterols receptor LXR-beta (Homo sapiens) (UniProt P55055); assay: ATG_LXRb_TRANS: Attagene TRANS-FACTORIAL HepG2 Assay for human Liver X Receptor beta (LXRb) (AID 2282981; active = hit-call score of the fitted dose curve at least 0.9, where 1 is the maximum); details: HepG2 Attagene TRANS GAL4-LXRb reporter, mRNA
# Oxysterols receptor LXR-beta (Homo sapiens), sequence (P55055 whole entry, looked up, the tested form may be a part): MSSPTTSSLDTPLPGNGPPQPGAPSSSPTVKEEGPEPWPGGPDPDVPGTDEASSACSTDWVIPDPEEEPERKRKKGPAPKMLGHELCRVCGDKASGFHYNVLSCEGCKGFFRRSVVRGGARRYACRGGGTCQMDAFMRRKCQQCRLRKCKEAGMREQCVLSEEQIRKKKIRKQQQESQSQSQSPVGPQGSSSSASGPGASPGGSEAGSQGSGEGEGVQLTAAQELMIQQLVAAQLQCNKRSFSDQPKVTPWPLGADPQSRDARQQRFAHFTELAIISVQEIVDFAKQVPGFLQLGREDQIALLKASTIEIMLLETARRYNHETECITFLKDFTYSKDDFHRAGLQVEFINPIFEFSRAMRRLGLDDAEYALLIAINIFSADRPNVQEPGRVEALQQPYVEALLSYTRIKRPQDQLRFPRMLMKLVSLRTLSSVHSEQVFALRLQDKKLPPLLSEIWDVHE
# How it was run: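 After 24 h of chemical treatment, transfected HepG2 cells yield total RNA; reporter cDNA is PCR-amplified, FAM-labelled, HpaI-cut and run on capillary electrophoresis. Signal reflects chimeric LXRb-Gal4 activity on GAL4-UAS reporters.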
# [3] = molecular target: Hepatocyte nuclear factor 4-alpha (Homo sapiens) (UniProt P41235); assay: ATG_HNF4a_TRANS: Attagene TRANS-FACTORIAL HepG2 Assay for human Hepatocyte Nuclear Factor 4 alpha (HNF4a) (AID 2282982; active = hit-call score of the fitted dose curve at least 0.9, where 1 is the maximum); details: HepG2 HNF4a transactivation reporter, mRNA readout
# Hepatocyte nuclear factor 4-alpha (Homo sapiens), sequence (P41235 whole entry, looked up): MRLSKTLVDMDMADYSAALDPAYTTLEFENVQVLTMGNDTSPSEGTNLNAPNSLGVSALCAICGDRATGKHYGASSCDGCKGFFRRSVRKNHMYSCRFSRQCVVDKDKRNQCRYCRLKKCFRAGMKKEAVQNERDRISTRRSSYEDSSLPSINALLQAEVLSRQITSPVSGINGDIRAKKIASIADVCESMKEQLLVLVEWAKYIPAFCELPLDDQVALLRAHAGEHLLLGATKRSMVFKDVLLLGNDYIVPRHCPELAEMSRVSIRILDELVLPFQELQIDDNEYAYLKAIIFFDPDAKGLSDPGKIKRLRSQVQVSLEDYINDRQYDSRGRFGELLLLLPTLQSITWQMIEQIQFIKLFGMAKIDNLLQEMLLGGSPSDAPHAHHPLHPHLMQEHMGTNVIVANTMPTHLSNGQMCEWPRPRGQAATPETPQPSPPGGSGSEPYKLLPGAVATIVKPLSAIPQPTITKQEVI
# How it was run: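 Multiplexed reporter assay: transfected HepG2, 24 h exposure, total RNA → oligo(dT) RT → PCR → 6-FAM extension → HpaI digest → CE fluorescence. DMSO = negative control.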
# [4] = ATG_M_06_TRANS: Attagene TRANS-FACTORIAL HepG2 Assay for M06 Transcription Factor (Internal Marker) (AID 2282983; active = hit-call score of the fitted dose curve at least 0.9, where 1 is the maximum;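 also: reporter transcript level by RT-PCR then capillary electrophoresis fluorescence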); details: HepG2 Attagene TRANS M06 internal marker reporter
# How it was run: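 In this multiplexed HepG2 system, compounds are incubated 24 h with cells carrying GAL4-UAS reporter units. Reporter RNA is amplified and resolved by capillary electrophoresis, and induction is scored against DMSO.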
# [5] = molecular target: Transcriptional activator Myb (Homo sapiens) (UniProt P10242); assay: ATG_Myb_CIS: Attagene CIS-FACTORIAL HepG2 Assay for human Myeloblastosis (Myb) Proto-Oncogene Transcription Factor (AID 2282986); details: HepG2 Attagene CIS-FACTORIAL Myb reporter transcription; actives raise or lower the signal
# Transcriptional activator Myb (Homo sapiens), sequence (P10242 whole entry, looked up): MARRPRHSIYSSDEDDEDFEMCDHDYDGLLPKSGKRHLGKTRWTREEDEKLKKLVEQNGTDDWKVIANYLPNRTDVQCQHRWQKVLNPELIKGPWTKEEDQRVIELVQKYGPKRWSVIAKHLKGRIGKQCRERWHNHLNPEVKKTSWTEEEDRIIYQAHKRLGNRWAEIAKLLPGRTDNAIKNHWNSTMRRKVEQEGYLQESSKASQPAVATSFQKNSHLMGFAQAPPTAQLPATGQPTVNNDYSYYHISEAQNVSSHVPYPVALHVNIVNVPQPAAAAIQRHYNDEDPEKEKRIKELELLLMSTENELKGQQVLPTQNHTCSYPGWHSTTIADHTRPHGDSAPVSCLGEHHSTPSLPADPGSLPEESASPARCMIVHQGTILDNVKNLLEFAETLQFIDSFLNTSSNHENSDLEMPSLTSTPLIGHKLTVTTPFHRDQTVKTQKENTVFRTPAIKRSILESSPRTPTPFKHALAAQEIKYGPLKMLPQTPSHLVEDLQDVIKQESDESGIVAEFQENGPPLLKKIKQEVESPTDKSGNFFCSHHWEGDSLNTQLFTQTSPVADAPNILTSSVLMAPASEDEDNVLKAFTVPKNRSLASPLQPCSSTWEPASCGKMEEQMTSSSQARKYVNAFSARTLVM
# How it was run: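 Steps: transfect HepG2 with cis-regulated reporter units; dose with chemical for 24 h; isolate RNA, reverse-transcribe, PCR-amplify and FAM-label reporter sequences; digest with HpaI; resolve by capillary electrophoresis. Activity fitted in both directions relative to DMSO.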
# [6] = molecular target: Nuclear respiratory factor 1 (Homo sapiens) (UniProt Q16656); assay: ATG_NRF1_CIS: Attagene CIS-FACTORIAL HepG2 Assay for human Nuclear Respiratory Factor 1 (NRF1) Orphan Gene (AID 2282987); details: HepG2 NRF1 cis-element reporter, Attagene multiplex; actives raise or lower the signal
# Nuclear respiratory factor 1 (Homo sapiens), sequence (Q16656 whole entry, looked up, the tested form may be a part): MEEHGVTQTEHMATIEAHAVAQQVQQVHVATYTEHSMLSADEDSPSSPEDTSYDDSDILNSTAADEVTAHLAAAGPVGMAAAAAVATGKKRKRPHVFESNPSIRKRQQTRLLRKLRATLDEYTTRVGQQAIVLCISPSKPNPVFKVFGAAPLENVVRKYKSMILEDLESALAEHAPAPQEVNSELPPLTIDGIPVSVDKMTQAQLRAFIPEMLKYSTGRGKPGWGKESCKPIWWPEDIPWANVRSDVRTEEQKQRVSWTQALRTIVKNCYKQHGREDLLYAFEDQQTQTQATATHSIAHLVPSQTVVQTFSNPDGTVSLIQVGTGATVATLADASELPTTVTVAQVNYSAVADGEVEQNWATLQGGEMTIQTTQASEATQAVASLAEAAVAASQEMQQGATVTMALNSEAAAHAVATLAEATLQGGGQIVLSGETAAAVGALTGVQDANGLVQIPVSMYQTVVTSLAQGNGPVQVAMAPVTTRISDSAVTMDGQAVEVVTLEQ
# How it was run: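 Fluorescence intensity of labelled reporter cDNA fragments, resolved by capillary electrophoresis, served as readout for NRF1 cis-element activity. Transiently transfected HepG2 cells were dosed for 24 hours; activity in either direction was fitted against DMSO negative control.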
# [7] = ATG_NFI_CIS: Attagene CIS-FACTORIAL HepG2 Assay for human Nuclear Factor I (NFI) (AID 2282989); details: HepG2 cis-regulatory reporter, NFI response element transcription; actives raise or lower the signal
# How it was run: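 After transient transfection of HepG2 with cis-promoter reporter constructs and 24 h dosing, RNA is reverse-transcribed, amplified, 6-FAM end-labelled and HpaI-digested before capillary analysis. Bidirectional curve fitting against DMSO.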
# [8] = ATG_NF_kB_CIS: Attagene CIS-FACTORIAL HepG2 Assay for human Nuclear Factor Kappa B (NF-kB) (AID 2282991); details: HepG2 Attagene cis-factorial NF-kB reporter mRNA; actives raise or lower the signal
# How it was run: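 Endogenous transcription factor activity in HepG2 was captured via cis-regulated reporter constructs; after 24 h dosing, reporter mRNA was reverse-transcribed, amplified, fluorescently labelled and sized by capillary electrophoresis, with activity fitted bidirectionally relative to DMSO.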
# [9] = ATG_NRF2_ARE_CIS: Attagene CIS-FACTORIAL HepG2 Assay for human Nuclear Factor Erythroid 2 Related Factor 2 (NFR2) response to Antioxidant Response Elements (ARE) (AID 2282992); details: HepG2 Attagene ARE/NRF2 reporter, transcription factor activity; actives raise or lower the signal
# How it was run: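 Endogenous transcription factor activity in human liver HepG2 cells is tracked via a cis-element-driven reporter within a multiplexed set. mRNA induction is read by RT-PCR and capillary electrophoresis after 24 h, with DMSO as baseline.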
# [10] = ATG_Oct_MLP_CIS: Attagene CIS-FACTORIAL HepG2 Assay for human Octamer-Binding Transcription Factor (Oct) (AID 2282993); details: HepG2 Attagene cis-factorial Oct reporter, mRNA; actives raise or lower the signal
# How it was run: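 Cells of the HepG2 line express promoter-controlled reporter sequences whose mRNA levels, after 24 h treatment, are measured by RT-PCR and capillary electrophoresis. Increases and decreases are scored relative to DMSO.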
# [11] = BSK_3C_TissueFactor: BioMAP Diversity Plus: 3C Assay for Tissue Factor Biomarker Activity (AID 2282997); details: BioMAP 3C HUVEC, tissue factor biomarker readout; actives raise or lower the signal
# How it was run: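 Readout: Tissue Factor ELISA. Cells: human primary umbilical vein endothelium. Time: 24 h after dosing. Analysis: bidirectional fit, DMSO baseline.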
# [12] = BSK_3C_uPAR: BioMAP Diversity Plus: 3C Assay for Urokinase-type plasminogen activator receptor (uPAR) Biomarker Activity (AID 2282998); details: BioMAP 3C HUVEC, uPAR biomarker ELISA; actives raise or lower the signal
# How it was run: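 Endothelial primary cells of human umbilical vein origin received test chemical; 24 h later uPAR was assayed by ELISA. Fitting was bidirectional, DMSO as negative control.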
# [13] = BSK_3C_VCAM1: BioMAP Diversity Plus: 3C Assay for Vascular cell adhesion molecule 1 (VCAM1) Biomarker Activity (AID 2282999); details: BioMAP 3C HUVEC, VCAM1 ELISA, cytokine-stimulated; actives raise or lower the signal
# How it was run: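 Activity fitted in both directions relative to DMSO, with ELISA measurement of the surface marker on primary HUVEC (3C) at 24 h post-treatment; parallel SRB staining (0.1% SRB, TCA-fixed, 560 nm) flagged overt cytotoxicity.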
# [14] = molecular target: Glucocorticoid receptor (Homo sapiens) (UniProt P04150); assay: ATG_GR_TRANS: Attagene TRANS-FACTORIAL HepG2 Assay for human Glucocorticoid Receptor (GR) (AID 2282978; active = hit-call score of the fitted dose curve at least 0.9, where 1 is the maximum;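 also: activators score as hits since higher reporter transcript over DMSO is fitted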); details: HepG2 Attagene TRANS GR reporter, mRNA transcription
# Glucocorticoid receptor (Homo sapiens), sequence (P04150 whole entry, looked up, the tested form may be a part): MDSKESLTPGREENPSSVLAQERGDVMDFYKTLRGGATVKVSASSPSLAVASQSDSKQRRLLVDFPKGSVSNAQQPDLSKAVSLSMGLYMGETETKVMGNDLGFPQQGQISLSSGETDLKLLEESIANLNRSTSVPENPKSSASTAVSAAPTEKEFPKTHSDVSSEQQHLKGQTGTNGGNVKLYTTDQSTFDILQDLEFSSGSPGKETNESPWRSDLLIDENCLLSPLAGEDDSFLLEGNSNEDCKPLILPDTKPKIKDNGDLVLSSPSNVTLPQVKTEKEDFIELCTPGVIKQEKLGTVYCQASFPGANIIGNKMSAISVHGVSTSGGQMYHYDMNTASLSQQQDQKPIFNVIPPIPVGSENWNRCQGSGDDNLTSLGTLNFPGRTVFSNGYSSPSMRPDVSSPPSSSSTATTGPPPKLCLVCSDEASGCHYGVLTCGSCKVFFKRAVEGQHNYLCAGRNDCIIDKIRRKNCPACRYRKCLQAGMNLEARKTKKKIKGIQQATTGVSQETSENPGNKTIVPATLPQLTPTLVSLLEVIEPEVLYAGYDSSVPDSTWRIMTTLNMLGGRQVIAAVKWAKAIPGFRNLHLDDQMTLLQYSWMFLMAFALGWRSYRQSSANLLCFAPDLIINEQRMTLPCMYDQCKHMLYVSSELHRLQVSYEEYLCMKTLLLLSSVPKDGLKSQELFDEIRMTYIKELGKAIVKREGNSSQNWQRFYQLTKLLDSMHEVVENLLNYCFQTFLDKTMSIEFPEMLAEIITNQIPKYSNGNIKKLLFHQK
# How it was run: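 In this trans-factorial format, exogenous NR-GAL4 chimeric proteins in transfected HepG2 cells regulate GAL4-UAS reporter transcription. After 24 h treatment, reporter mRNA induction relative to DMSO is read by RT-PCR and capillary electrophoresis.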
# [15] = ATG_M_32_TRANS: Attagene TRANS-FACTORIAL HepG2 Assay for M32 Transcription Factor (Internal Marker) (AID 2282984; active = hit-call score of the fitted dose curve at least 0.9, where 1 is the maximum;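 also: transcript level of a background control reporter unit measured by RT-PCR and capillary electrophoresis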); details: HepG2 Attagene TRANS M32 internal marker reporter
# How it was run: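 Cell-based TRANS-format assay in HepG2: exogenous chimeric GAL4 reporter units transiently expressed, compounds applied 24 h. Reporter mRNA detected by RT-PCR plus capillary electrophoresis; this readout is an internal background marker.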
# [16] = molecular target: Myc proto-oncogene protein (Homo sapiens) (UniProt P01106); assay: ATG_Myc_CIS: Attagene CIS-FACTORIAL HepG2 Assay for human Myelocytomatosis (Myc) Proto-Oncogene Transcription Factor (AID 2282990); details: HepG2, Attagene cis-reporter transcription factor activity; actives raise or lower the signal
# Myc proto-oncogene protein (Homo sapiens), sequence (P01106 whole entry, looked up, the tested form may be a part): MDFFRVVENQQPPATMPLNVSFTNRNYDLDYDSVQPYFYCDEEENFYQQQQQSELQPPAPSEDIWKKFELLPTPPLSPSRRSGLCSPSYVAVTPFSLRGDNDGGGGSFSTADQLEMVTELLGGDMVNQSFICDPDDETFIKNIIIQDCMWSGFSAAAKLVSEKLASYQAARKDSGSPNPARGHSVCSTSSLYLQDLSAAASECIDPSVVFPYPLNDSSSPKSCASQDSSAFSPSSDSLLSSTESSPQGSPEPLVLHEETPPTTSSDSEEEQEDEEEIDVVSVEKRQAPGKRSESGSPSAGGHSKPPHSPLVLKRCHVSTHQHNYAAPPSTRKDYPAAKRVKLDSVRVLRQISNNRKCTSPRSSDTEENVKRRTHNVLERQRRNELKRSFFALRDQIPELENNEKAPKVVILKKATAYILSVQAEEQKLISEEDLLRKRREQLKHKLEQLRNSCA
# How it was run: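 After 24 h chemical treatment of HepG2 cells carrying multiplexed cis-regulated reporter constructs, reporter transcripts quantified by RT-PCR and capillary electrophoresis of fluorescent fragments. Gain or loss fitted against DMSO baseline.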
# [17] = molecular target: Cellular tumor antigen p53 (Homo sapiens) (UniProt P04637); assay: ATG_p53_CIS: Attagene CIS-FACTORIAL HepG2 Assay for human p53 Transcription Factor (AID 2282994); details: HepG2 p53 cis-element reporter, Attagene mRNA; actives raise or lower the signal
# Cellular tumor antigen p53 (Homo sapiens), sequence (P04637 whole entry, looked up, the tested form may be a part): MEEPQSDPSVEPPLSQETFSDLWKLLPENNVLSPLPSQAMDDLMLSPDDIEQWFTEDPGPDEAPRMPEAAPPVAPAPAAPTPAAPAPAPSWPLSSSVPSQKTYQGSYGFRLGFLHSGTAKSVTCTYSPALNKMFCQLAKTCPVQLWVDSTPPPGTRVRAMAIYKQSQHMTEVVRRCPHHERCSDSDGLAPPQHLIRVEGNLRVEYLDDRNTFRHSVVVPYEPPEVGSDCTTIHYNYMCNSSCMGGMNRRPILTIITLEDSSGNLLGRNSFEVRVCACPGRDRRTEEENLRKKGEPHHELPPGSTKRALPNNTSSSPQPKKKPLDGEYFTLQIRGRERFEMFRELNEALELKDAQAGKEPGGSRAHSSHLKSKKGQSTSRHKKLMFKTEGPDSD
# How it was run: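 Steps: transfect HepG2 with multiplexed cis reporter constructs; dose chemicals 24 h; extract RNA, reverse-transcribe, PCR-amplify reporter sequences; FAM-label, HpaI-digest, resolve fragments by CE. Activity fitted both directions relative to DMSO.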
# [18] = molecular target: Oxysterols receptor LXR-alpha (Homo sapiens) (UniProt Q13133); assay: ATG_LXRa_TRANS: Attagene TRANS-FACTORIAL HepG2 Assay for human Liver X Receptor alpha (LXRa) (AID 2282980; active = hit-call score of the fitted dose curve at least 0.9, where 1 is the maximum); details: HepG2 Attagene TRANS reporter, LXRa transactivation
# How it was run: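 HepG2 cells were transiently transfected with multiplexed reporter units driven by chimeric LXRa–GAL4 fusion proteins, then dosed for 24 h. Reporter mRNA was quantified by RT-PCR, fluorescent labelling and capillary electrophoresis; gain of signal fitted against DMSO baseline.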
# [19] = molecular target: Nuclear receptor subfamily 4 group A member 2 (Homo sapiens) (UniProt P43354); assay: ATG_NURR1_TRANS: Attagene TRANS-FACTORIAL HepG2 Assay for human Nuclear Receptor Related Protein 1 (NURR1) (AID 2282985; active = hit-call score of the fitted dose curve at least 0.9, where 1 is the maximum); details: HepG2 Attagene TRANS reporter, mRNA readout
# Nuclear receptor subfamily 4 group A member 2 (Homo sapiens), sequence (P43354 whole entry, looked up, the tested form may be a part): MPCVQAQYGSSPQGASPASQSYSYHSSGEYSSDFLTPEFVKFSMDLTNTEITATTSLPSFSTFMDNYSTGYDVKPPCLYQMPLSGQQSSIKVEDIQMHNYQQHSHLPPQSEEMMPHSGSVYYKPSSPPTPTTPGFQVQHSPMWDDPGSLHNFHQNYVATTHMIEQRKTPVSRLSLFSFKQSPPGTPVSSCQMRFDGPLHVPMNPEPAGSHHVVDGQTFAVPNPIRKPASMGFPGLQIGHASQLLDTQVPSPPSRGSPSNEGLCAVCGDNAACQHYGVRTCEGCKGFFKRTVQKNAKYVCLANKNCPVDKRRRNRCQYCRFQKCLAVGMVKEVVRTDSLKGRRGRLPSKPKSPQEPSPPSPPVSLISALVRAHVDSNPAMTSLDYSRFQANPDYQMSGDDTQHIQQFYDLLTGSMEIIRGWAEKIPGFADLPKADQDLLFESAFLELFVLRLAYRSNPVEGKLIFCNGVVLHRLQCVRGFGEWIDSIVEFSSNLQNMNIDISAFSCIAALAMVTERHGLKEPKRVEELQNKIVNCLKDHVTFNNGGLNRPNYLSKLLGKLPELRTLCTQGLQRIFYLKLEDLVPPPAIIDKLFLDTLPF
# How it was run: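 Measures transcriptional activation by an exogenous NR-Gal4 chimera in transfected HepG2 liver cells. After 24 h, reporter RNA is reverse-transcribed, amplified and resolved by capillary electrophoresis; DMSO defines baseline.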
structure (smiles),measurement,setting,value
CCCCCC1=CCCC1=O,outcome,[1],inactive
same,outcome,[2],inactive
same,outcome,[3],inactive
same,outcome,[4],inactive
same,outcome,[5],inactive
same,outcome,[6],inactive
same,outcome,[7],inactive
same,outcome,[8],inactive
same,AC50,[9],55.8 µM (active)
same,outcome,[10],inactive
same,outcome,[11],inactive
same,outcome,[12],inactive
same,outcome,[13],inactive
C=Cc1cccc(C)c1,outcome,[14],inactive
same,outcome,[4],inactive
same,outcome,[15],inactive
same,outcome,[5],inactive
same,outcome,[7],inactive
same,outcome,[16],inactive
same,outcome,[9],inactive
same,outcome,[10],inactive
same,outcome,[17],inactive
Oc1ccc(/C=C/c2cc(O)cc(O)c2)cc1,outcome,[1],inactive
same,outcome,[18],inactive
same,outcome,[2],inactive
same,outcome,[3],inactive
same,outcome,[4],inactive
same,AC50,[19],74.6 µM (active)
same,outcome,[5],inactive
same,AC50,[6],179 µM (active)
same,outcome,[7],inactive
same,outcome,[16],inactive
same,AC50,[8],100 µM (active)
same,AC50,[9],24.6 µM (active)
same,outcome,[10],inactive
same,outcome,[17],inactive
same,outcome,[11],inactive
same,outcome,[12],inactive
same,outcome,[13],inactive
CC1=C(O)C(=O)C(C)O1 (stereo not drawn),outcome,[1],inactive
same,outcome,[2],inactive
same,outcome,[4],inactive
same,outcome,[19],inactive
same,outcome,[5],inactive
same,outcome,[6],inactive
same,outcome,[7],inactive
same,outcome,[16],inactive
same,outcome,[8],inactive
same,outcome,[9],inactive
same,outcome,[10],inactive
same,outcome,[17],inactive
CCCCCCCCCCCCCc1ccccc1,outcome,[1],inactive
same,outcome,[2],inactive
same,outcome,[3],inactive
same,outcome,[4],inactive
same,outcome,[15],inactive
same,outcome,[5],inactive
same,outcome,[6],inactive
same,outcome,[7],inactive
same,outcome,[16],inactive
same,outcome,[8],inactive
same,outcome,[9],inactive
same,outcome,[10],inactive
same,outcome,[17],inactive
N#Cc1ccc(C(c2ccc(C#N)cc2)n2cncn2)cc1,outcome,[14],inactive
same,outcome,[15],inactive
same,outcome,[5],inactive
same,outcome,[6],inactive
same,outcome,[7],inactive
same,outcome,[16],inactive
same,outcome,[8],inactive
same,outcome,[9],inactive
same,outcome,[10],inactive
